# Mot1-301 SUMO: SUMOylation pathway inhibition by Mot1-301 growth rescue. S. cerevisiae Mot1-301 growth rescue, ATP luminescence, 38.5C; percent above DMSO median, 100 means doubled. growth rescue, % at 18.8 µM. 1% of 320,000 active;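 active means every valid replicate shows activation above 250% relative to neutral control wells; inactive means the rest, any valid replicate at or below 250%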;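 further: OY570 slx delta 5 strain wells were the positive control but not used for scaling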
# LANA-H2A inh: blocks KSHV LANA binding to histone H2A/H2B. 0.6% of 320,000 active. Q9QR71. cell-free LANA-H2A/H2B peptide, fluorescence polarization. inhibition, % (test concentration not listed); in the data active means inhibition mostly above about 10%, no sharp cut-off; inactive means mostly below about 6.7%
# HDAC3 inh: human HDAC3 inhibition; recombinant HDAC3, fluorogenic peptide/trypsin coupled, fluorescence; inhibition, % at 8.3 µM; 0.15% of 320,000 active; AID 2718; in the data active means inhibition above about 26%, passing the limit was not always enough
# Target sequence (O15379 whole entry, looked up): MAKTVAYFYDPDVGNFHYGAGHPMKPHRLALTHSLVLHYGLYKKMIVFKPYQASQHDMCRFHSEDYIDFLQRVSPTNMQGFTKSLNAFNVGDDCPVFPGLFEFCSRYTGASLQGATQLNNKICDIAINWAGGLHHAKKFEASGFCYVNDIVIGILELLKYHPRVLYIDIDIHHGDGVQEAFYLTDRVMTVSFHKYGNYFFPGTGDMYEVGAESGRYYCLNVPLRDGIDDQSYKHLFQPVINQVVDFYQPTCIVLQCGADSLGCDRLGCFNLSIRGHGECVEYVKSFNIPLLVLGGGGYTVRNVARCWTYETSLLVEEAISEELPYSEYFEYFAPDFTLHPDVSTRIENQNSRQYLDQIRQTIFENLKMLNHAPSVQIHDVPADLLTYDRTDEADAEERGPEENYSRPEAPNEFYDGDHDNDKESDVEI
# IDE inh: inhibits human insulin-degrading enzyme in HEK cells; FAbetaB cleavage, fluorescence polarization; P14735; 0.41% of 320,000 active; inhibition, % at 5.59 µM; AID 434962;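 active means percent inhibition above the average of all tested compounds plus 3 SD, set per screening campaign, cut at about 16% in these data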;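 further: IDE supplied by intact live HEK cells; FP after avidin binding of uncleaved biotin substrate so inhibition keeps polarization high; 0% = DMSO wells and 100% = 60 µM reference IDE inhibitor Ii1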
# IDE cell activ: activators of human insulin-degrading enzyme in cells. P14735. HEK cells, FAbeta-B cleavage, fluorescence polarization; 0% vehicle, 100% cell-free pure enzyme wells. activation, % at 5.96 µM. 0.073% of 340,000 active;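 active means activation above the mean of all tested compounds plus 3 SD, set per screening campaign, cut at about 17% in these data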
# IDE cell inh cf: cellular human IDE inhibition, confirmation. shares compounds with IDE inh. HEK cells, FAbetaB cleavage, fluorescence polarization. inhibition, % at 5.59 µM. 51% of 1,200 active;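 active means mean inhibition across triplicate wells above the cutoff set by the earlier primary insulin-degrading enzyme screen, cut at about 16% in these data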;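 further: 0% = DMSO wells and 100% = 60 µM reference IDE inhibitor Ii1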
# HEK cytotox: kills HEK cells in IDE inhibitor counter-screen; shares compounds with IDE inh; HEK293 cytotoxicity, ATP luminescence; inhibition, % at 5.59 µM; 28% of 1,200 active; AID 449730; in the data active means inhibition above about 22%;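 further: 0% = vehicle wells and 100% = reference cytotoxic drug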
# An asterisk follows results filed as active; i = inactive; / = no result shown; + = active, no number. In the library only some 2.1% were active in any assay of this set; here they are far more common.
SMILES,Mot1-301 SUMO,LANA-H2A inh,HDAC3 inh,IDE inh,IDE cell activ,IDE cell inh cf,HEK cytotox
O=S(=O)(c1ccc(SCc2cccc(Cl)c2)nc1)N1CCCC1,-17,0,3,16*,-18,18*,8
Cc1ccc2[nH]c(C(=O)N3CCN(c4cccc(Cl)c4)CC3)cc2c1,8,0,4,0,-2,/,/
COc1cc(/C=C2\Oc3cc(O)ccc3C2=O)ccc1O,1,-9,10,62*,-89,143*,9
O=C(CNC(=O)c1ccc(S(=O)(=O)N2CCCC2)cc1)N/N=C/c1ccc(Cl)cc1Cl,33,2,3,24*,-7,5,8
CC1=CC2=NC(=O)/C(=C/c3coc4ccc(Cl)cc4c3=O)C(=N)N2O1,-2,-16,6,62*,-87,97*,5
COc1ccccc1N1CCN(C2CCCN(Cc3cccc(O)c3)C2)CC1 (stereo not given),16,1,-8,-8,3,/,/
CC(=O)c1cccc(NC(=S)NC(=O)c2ccccc2Cl)c1,-3,7,-7,1,1,/,/
Cc1ccc(S(=O)(=O)N2CCN(CC(=O)Nc3ccnn3C3CCCC3)CC2)cc1,6,2,-3,2,1,/,/
CCCc1cc(=O)[nH]c(SCC)n1,-12,11,4,7,-1,/,/
CCOC(=O)c1c2ccccc2[n+]([O-])n1[C@@H](C)C(N)=O,-6,4,-5,-2,3,/,/
CCOC(=O)/C(=C\C=C1/Sc2cc(OCC)c(OCC)cc2N1CC)C(C)=O,58,-24,9,128*,-149,41*,35*
CSCCC(NC(=O)c1ccccc1)C(=O)N1CCN(C(=O)c2ccccc2)CC1 (stereo not given),-15,5,-6,2,1,/,/
Cn1c(=O)n(C)c2cc(NS(=O)(=O)c3ccccc3[N+](=O)[O-])ccc21,12,2,1,1,7,/,/
C[C@@H]1CCC[C@@]2(O[C@H](CCO)C[C@H](O)[C@H]2O)O1,56,-1,-5,-2,6,/,/
Cc1ccc(S(=O)(=O)Nc2cccc3c2O[C@H](CN(C)C(=O)Nc2ccc(C(F)(F)F)cc2)[C@@H](C)CN([C@H](C)CO)C3=O)cc1,16,/,13,1,4,/,/
C=CCn1c(COc2cccc(C)c2C)nnc1SCC(=O)N1CCN(c2ccccc2)CC1,-3,3,6,27*,-17,-1,38*
C[C@H](CO)N1C[C@H](C)[C@@H](CN(C)Cc2ccc3c(c2)OCO3)Oc2c(NC(=O)Cc3ccccc3)cccc2C1=O,-16,-6,4,1,0,/,/
O=C(O)c1ccccc1N/N=C/c1c(Sc2nnnn2-c2ccccc2)nc2ccccn2c1=O,-5,0,-1,69*,-137,43*,7
CSc1nsc(SCC(=O)Nc2ccccc2C(=O)O)n1,4,-2,-1,17*,-10,15,12
CCN1C(=O)/C(=C/c2ccc(N3CCCC3)cc2)NC1=S,6,-9,15,124*,-152,158*,23*
Cc1ccc(CCNC(=O)CNS(=O)(=O)c2ccc3nc(C)sc3c2)cc1,-5,-1,2,-3,4,/,/
CCN(C(=O)COC(=O)/C=C/c1ccc(C)o1)c1c(N)n(Cc2ccccc2)c(=O)[nH]c1=O,/,/,/,/,0,/,/
Cc1ccccc1N(CC(=O)Nc1ccccc1C(=O)O)S(C)(=O)=O,-24,0,-6,23*,-34,14,6
COc1cc(/C=C2\SC(=S)N(NC(=O)c3ccccc3O)C2=O)ccc1O,-21,2,7,120*,-114,113*,9
COc1ccccc1C(=O)N1CCN(c2ccccn2)CC1,8,-2,-5,2,2,/,/
SMILES,Mot1-301 SUMO,LANA-H2A inh,HDAC3 inh,IDE inh,IDE cell activ,IDE cell inh cf,HEK cytotox
O=c1oc2cc(O)ccc2cc1-c1nc2c(s1)CCc1ccccc1-2,-8,1,-48,128*,31*,26*,16
CN(C)c1ccc(C(=O)/C=C/c2cccnc2)cc1,423,-1,3,6,5,/,/
OCC[n+]1ccc(/C=C/c2c[nH]c3ccccc23)cc1,-2,-168,15,24*,-29,39*,57*
Cc1c(C(=O)C(=O)N2CC=C(c3ccccc3)CC2)c2ccccc2n1C,-2,-2,-3,16*,-2,2,55*
CCCCNC(=O)c1ccccc1NC(=O)CCSc1ccccc1,/,-3,-1,1,-1,/,/
COc1cc(C(=O)N2CCN(C(=O)C3COc4ccccc4O3)CC2)cc(OC)c1OC (stereo not given),-4,-3,6,23*,-15,16,9
CC(=O)c1ccc(NC(=O)CCCN2C(=O)C(c3ccccc3)Oc3cccnc32)cc1 (stereo not given),-5,-3,12,1,-1,/,/
Cc1ccc(C(=O)CCC(=O)O)cc1,28,0,2,8,/,/,/
O=C(NC1CCCCC1)C(c1cccs1)N(C(=O)c1ccccn1)c1ccccc1 (stereo not given),1,2,5,1,6,/,/
Cc1cc(/C=C2\NC(=S)N(C)C2=O)ccc1N1CCCC1,/,-11,6,88*,-115,96*,21
COC(=O)[C@H]1[C@@H](C)N(Cc2ccccc2)C(=O)N[C@H]1c1ccccc1,210,-2,1,0,-3,/,/
O=C(NN1C(=O)/C(=C/C=C/c2ccccc2)SC1=S)c1ccncc1,6,-1,8,25*,-5,2,14
S=c1[nH]nc(Nc2cccc(Cl)c2)s1,5,0,6,17*,-1,6,6
Cc1c(C(=O)NCc2ccccn2)sc2nc(-c3ccc(F)cc3)cn12,1,-2,-7,20*,-11,11,62*
Cn1nc(C(C)(C)C)c([N+](=O)[O-])c1C(=O)N1CCOCC1,10,-6,-3,-6,3,/,/
Cc1c(C(=O)NCc2ccccn2)sc2nc(-c3ccccc3)cn12,2,5,1,8,-6,/,/
COc1cccc(Nc2ncnc3sc(C)cc23)c1,-11,1,2,0,4,/,/
Cc1cc(C(=O)N2CCN(c3ccc(C(F)(F)F)cn3)CC2)c(C)o1,4,1,/,17*,-18,2,21
CN(CC(=O)Nc1ccc2c(c1)CCC2)CC(=O)Nc1ccccc1Br,-18,1,2,19*,-5,4,8

# Compound activity (PubChem BioAssay)
